# High-throughput results deposited in PubChem BioAssay by National Center for Advancing Translational Sciences (NCATS).
# A selection: hits, their analogues and other compounds. The true share with any hit is near 3.2%.
# Vaccinia mCherry: inhibitors of vaccinia virus infection (mCherry reporter signal). AID 720579. Vaccinia virus mCherry reporter infection, fluorescence. 310,000 tested, 0.63% active. Potency, µM (titrated, usually from 36.5 µM), for the others: at the top dose activity change, negative = inhibition, usual class: inhibitors; calls by dose curve; tested in A549 cells; further: nearly all actives have a fitted effect of over 35% in size
# Marburg entry inh: blocks Marburg virus binding to or entry into cells | Marburg virus pseudotyped entry inhibition, cell reporter | Potency, µM (highest dose often 37.8 µM), for the others: top-dose activity change, negative = inhibition, most hits filed as inhibitors | 300,000 tested, 1.8% active; calls by dose curve; tested in HEK293 cells
# VACV Venus inh: inhibitors of vaccinia virus (Venus reporter) | Vaccinia virus Venus reporter expression, fluorescence | Potency, µM (doses to about 36.5 µM), without a hit: at the top dose activity change, negative = inhibition, actives largely listed as inhibitors | 330,000 tested, 0.46% active | AID 720580; calls by dose curve; tested in A549 cells; further: nearly all actives have a fitted effect of over 30% in size
# LASV entry inh: blocks Lassa virus binding to or entry into cells | Lassa virus pseudotype entry inhibition, cell reporter | Potency, µM (titrated, usually from 37.9 µM), without a hit: at the top dose activity change, negative = inhibition, actives largely listed as inhibitors | 300,000 tested, 1.2% active; calls by dose curve; tested in HEK293 cells; further: nearly all actives have a fitted effect of over 50% in size
# FMDV inh: antivirals against foot and mouth disease virus | 410,000 tested, 1.2% active | Potency, µM (doses to about 57.9 µM), for inactives: at the highest dose activity change, negative = inhibition, most hits filed as inhibitors | FMDV antiviral cell-based qHTS; calls by dose curve; tested in HEK293T cells; further: read-out not given here; nearly all actives have a fitted effect of over 45% in size
# * = called active by the depositor; i = inactive; ? = inconclusive; . = no result shown; [ ] = another dose, or the depositor's remark. On the % scale 0 is the no-effect control and ±100 the full control effect; potency means the concentration at half of the fitted maximal effect.
SMILES,Vaccinia mCherry,Marburg entry inh,VACV Venus inh,LASV entry inh,FMDV inh
COc1ccc(CNc2nc3ccccc3n2C)c(O)c1,-25%,11µM*,-8%,?,11%
O=C(NCCc1csc(-c2ccc(C(F)(F)F)cc2)n1)c1ccc(F)c(F)c1,-16%,.,-12%,-26%[46.1 µM],20µM*
Cc1ccccc1CN1CCC(Oc2ccc(C(=O)N3CCCC3)cc2)CC1,-17%,-24%[46.1 µM],-4%,-7%[46.1 µM],17%
Cc1c(CN(C)C)c2c(n1C)C(=O)c1ccc(Br)cc1-2,-20%,?,-26%,?,.
COc1cccc(/C=C/C(=O)OCC(=O)c2c[nH]c3ccccc23)c1OC,-14%,2%,-10%,12%,25µM*
CC(=O)N(Cc1ccc2c(c1)OCO2)Cc1cc2ccc(C)cc2nc1-c1cccc(C)c1,-12%,.,27%,.,-3%
COc1ccccc1CN1CCCC(C(=O)c2ccccc2SC)C1 (stereo not given),-13%,10µM*,-20%,?,-21%
Cc1ccc(C2(C)NC(=O)N(CC(=O)c3ccc(Cl)s3)C2=O)cc1 (stereo not given),i,?,-7%,3%,15%
Cc1ccc(NC(=O)c2ccc3c(c2)C(=O)N(CC2CCCO2)C3=O)cc1C (stereo not given),-8%,-2%[46.1 µM],-1%,16%[46.1 µM],-12%
CC1(C(=O)NS(=O)(=O)c2ccccc2)CCN1C(=O)CCc1ccc(Cl)cc1Cl (stereo not given),31%,.,-6%,.,-13%
CC(=O)c1ccc(C(=O)N(Cc2cccnc2)c2nc3c(C)c(C)ccc3s2)cc1,-8%,.,-24%,13µM*,-12%
Cc1nc2ccccc2c(=O)n1-c1ccc(C(=O)O)cc1,3%[7.34 µM],.,7%[7.34 µM],.,37%
COc1ccc(-n2nnnc2S(=O)(=O)Cc2ccc(C(=O)O)cc2)cc1,.,?,.,-10%,28µM*
CCOC(=O)C1(CC2CC2)CCN(Cc2ccc(OC)cc2F)CC1,-18%,10µM*,2%,?,?
Cc1cccc(-n2ccnc2CN2CCC(CO)(Cc3ccccc3)CC2)c1,.,.,.,.,5%
COc1ccc(Cl)cc1NC(=O)NCCN1CCNC1=O,-13%,-17%,-10%,?,-5%
Cc1cc2c(c(=O)o1)C(c1cccs1)C(C#N)=C(N)O2 (stereo not given),i,29%,-8%,-6%,-24%
CC(=O)NC(c1ccc(Cl)cc1Cl)c1ccc2cccnc2c1O (stereo not given),.,.,.,.,0%
COc1cccc(C2c3[nH]c4ccccc4c3CCN2C(=O)c2ccccc2F)c1OC (stereo not given),.,.,.,.,-12%
CCCCc1ccc(Nc2ncnc3nc[nH]c23)cc1,10µM*,.,-29%,.,19%
CCOc1ccc2nc(NC(=O)C(NS(=O)(=O)c3cccc4nsnc34)C(C)C)sc2c1 (stereo not given),7.9µM*,-6%,?,.,-25%
O=C(CCNC(=O)c1ccc(Br)cc1)NC1CCCc2ccccc21 (stereo not given),?,2.2µM*,11%,7.1µM*,-6%
Cc1cc(N2CCN(C(=O)c3ccco3)CC2)nc(-c2ccccc2)n1,-24%,?,-20%,11µM*,-3%
COc1ccc(OCC(=O)Nc2ccccc2C(=O)OCc2cc(=O)n3nc(C)sc3n2)cc1,-16%,.,-12%,18%[46.1 µM],20µM*
CC1(C)C[C@H]2C=C(C=O)[C@]3(C=O)C[C@]3(C)[C@H]2C1,?,?,?,3.7µM*,25µM*
SMILES,Vaccinia mCherry,Marburg entry inh,VACV Venus inh,LASV entry inh,FMDV inh
O=C(NCCC1=CCCCC1)c1ccc2c(=O)n3nc(Nc4ccccc4)sc3nc2c1,?,.,?,11%[46.1 µM],-21%
COc1ccc(CCNC(=O)c2ccc(CS(=O)(=O)c3ccc(Cl)cc3)o2)cc1OC,.,15µM*,.,26µM*,16µM*
O=S(=O)(c1ccc2c(c1)C(=NO)c1cc(S(=O)(=O)N3CCCCC3)ccc1-2)N1CCCCC1,1.8µM*,?,1.4µM*,6.3µM*,?
Cc1ccc(S(=O)(=O)N[C@@H](Cc2ccccc2)C(=O)CCl)cc1,-14%,10µM*,?,4.6µM*,32µM*
CCCC[C@@H]1C=C(C(=O)O)[C@H](c2ccc(Br)cc2)N1S(=O)(=O)c1ccc(C)cc1,-11%,.,-24%,.,15%
c1cc2c3c(c1)CCCN3CCC2,-10%,.,-25%,.,.
CCOC(=O)CNC(=O)CSc1ncnc2c1cnn2-c1ccc(C)cc1,4%,?,9%,?,9%
CSc1ccc(CN(C)C(C)C(=O)NCC2CCCCC2)cc1 (stereo not given),-21%,11µM*,-7%,16%[46.1 µM],-6%
Cc1cc(C(=O)COC(=O)CNC(=O)c2ccccc2)c(C)n1CC1CCCO1 (stereo not given),i,-6%[46.1 µM],-1%,14%,16µM*
CCOc1ccc(CNC(=O)C2CCCN(c3nn4cc(-c5ccc(OC)cc5)nc4s3)C2)cc1 (stereo not given),?,.,?,7%[46.1 µM],-20%
S=C(NCCC1=CCCCC1)NCc1ccco1,-25%,-27%[46.1 µM],-16%,?,33%
CN(C)c1ccc(CN(Cc2ccco2)C(=O)c2ccc(F)cc2)cc1,-11%,?,1%,?,-17%
Cc1cc(C)n(-c2ccc(C(=O)N3CCc4c(cnc(C)c4CNC(=O)c4ccccc4F)C3)cc2)n1,-14%,.,-6%,.,-11%
O=C(NCCCNc1ccc([N+](=O)[O-])cc1)C(F)(F)F,-16%,?,-9%,1%,-10%
O=C(NNC(=O)C12CC3CC(CC(C3)C1)C2)c1cnccn1,-28%,-14%,-12%,7%,-13%
Cc1ccc(-n2nnnc2-c2cnc(-c3cccnc3)nc2C(F)(F)F)cc1,.,-37%,.,?,22µM*
Cc1cccnc1Nc1nc(-c2ccccn2)cs1,2.5µM*,?,3.2µM*,7.1µM*,-43%
